Sampled rows, rich in hits. Any-hit rate of the full collection: about 2.1%.
GalR3 antagonist – antagonists of human GalR3; O60755; HEK293 GalR3-CNG cAMP membrane potential fluorescence; galR3 body fused to GalR1 C-terminus; inhibition, % at 3 µM; 360,000 tested, 0.44% active;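 active = inhibition above the screen-wide average plus 3 SD, cut at about 13% in these data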;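 also: forskolin and galanin both at EC90 stimulate the cells; cAMP rise reported by CNG channel membrane potential dye signal; 0% = forskolin plus galanin with DMSO and 100% = forskolin alone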
Target sequence (O60755 1-299 limits assumed): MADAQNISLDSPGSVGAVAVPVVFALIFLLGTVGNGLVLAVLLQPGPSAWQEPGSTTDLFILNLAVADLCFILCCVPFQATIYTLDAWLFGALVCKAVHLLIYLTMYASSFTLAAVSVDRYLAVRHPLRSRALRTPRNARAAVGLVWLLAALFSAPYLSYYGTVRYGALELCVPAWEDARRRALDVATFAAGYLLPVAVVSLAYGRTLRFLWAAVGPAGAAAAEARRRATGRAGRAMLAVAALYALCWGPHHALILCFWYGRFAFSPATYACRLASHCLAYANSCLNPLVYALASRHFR
aDG glyco act – alpha-DG glycosylation activation | Pro5-aDG cells, alpha-DG glycosylation AlphaScreen (IIH6); 0% Pro5, 100% B10-LARGE cell signal | activation, % at 10 µM | 360,000 tested, 0.22% active | AID 624168;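 active = activation of at least 8% versus controls, or a plate z-score of at least 8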;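 also: Pro5 are CHO cells carrying HIG-tagged alpha-DG that lacks glycosylation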
Env fusion inh – inhibitors of HIV Env-mediated cell fusion. HeLa-JRFL Env/CEM21 cell fusion, luciferase. inhibition, % at 12.3 µM. 360,000 tested, 1.1% active. AID 651610;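 active = mean replicate inhibition score of at least 50 and every replicate individually at or above 50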;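 also: 0% = plate neutral controls and 100% = maraviroc near 300 nM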
COUP-TFII inh – blocks human COUP-TFII nuclear receptor; P24468; HEK293T NGFI-A luciferase reporter, luminescence; inhibition, % at 8.6 µM; 370,000 tested, 0.7% active;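 active = inhibition above a per-plate cutoff, mean inhibition of test wells between control levels plus 3 SD, cut at about 38% in these data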;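 also: cells cotransfected with COUP-TFII expression vector driving the NGFI-A reporter; 0% = median of COUP-TF2 test wells and 100% = reporter-only cells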
Gli-Sufu block – antagonists of Gli-Sufu signaling; inhibition, % at 5 µM; 340,000 tested, 0.74% active; AID 588413; Sufu-KO-LIGHT fibroblasts, Gli luciferase reporter luminescence;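 active = inhibition above about 55%, limit read from the data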;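 also: 0% = DMSO-treated cells and 100% = wells with medium but no cells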
* hit, by the source's call; / = no result given; [ ] = another dose, or the depositor's remark.

SMILES	GalR3 antagonist	aDG glyco act	Env fusion inh	COUP-TFII inh	Gli-Sufu block
COc1ccc(NC(=O)Nc2ccc3c(c2)C(=O)N([C@H](C)CO)C[C@H](C)[C@H](CN(C)Cc2ccc(Cl)c(Cl)c2)OCCCC[C@H](C)O3)cc1	/	/	91*[16.7 µM]	/	/
Cc1ccc(OCC(=O)N2CCN(c3nnc(-c4ccc(C)cc4)c4ccccc34)CC2)cc1	-4	2	0	9	16
NC(=O)c1ccc(N=C2C(=O)Nc3ccc([N+](=O)[O-])cc32)cc1	13*	0	-6	-6	6
CN(CCCNC(=O)c1cc2c(=O)[nH]c3ccccc3c2n1C)Cc1ccccc1	-7	0	59*	-10	18
CC(C)CC(NC(=O)OC(C)(C)C)c1cn([C@@H](CCCCNC(=O)OC(C)(C)C)C(=O)N2CCN(C(=O)OC(C)(C)C)CC2)nn1 (stereo not given in full)	-6	0	32	17	15
CC(C)NC(=O)N[C@H]1CC[C@H](CCNC(=O)C2CCOCC2)O[C@@H]1CO	/	/	-245[16.7 µM]	/	/
CCN1C(=O)/C(=C\c2ccc(F)cc2)N=C1SCC(=O)NCc1ccco1	3	0	13	-6	2
Cc1ccc(CN=Cc2[nH]c3ccc(Br)c(Cl)c3c2O)cc1	-3	3.9*	/	-2	9
Cc1ccc(NCCN(C)C)c2c(=O)c3cc(O)ccc3sc12	-7	0	-67	-94	66*
C[C@@H]1CCCCO[C@H](CN(C)Cc2ccc(C(F)(F)F)cc2)[C@@H](C)CN([C@@H](C)CO)C(=O)c2cc(NC(=O)CCCN(C)C)ccc2O1	/	/	-27[16.7 µM]	/	/
COc1ccc(N(C(C)C(=O)N2CCCC2)S(C)(=O)=O)cc1 (stereo not given)	0	0	-1	-8	3
O=C(NCCc1ccccc1)C1CCN(c2ncccn2)CC1	3	0	-12	-18	-11
C[C@H](CO)N1C[C@H](C)[C@H](CN(C)C(=O)c2ccc(F)cc2)Oc2cc(C3=CCCCC3)ccc2S1(=O)=O	/	/	-25[16.7 µM]	/	/
CN1/C(=C/c2cc[n+](C)c3ccccc23)C=Cc2ccccc21	/	1	/	/	89*
C[C@H](CO)N1C[C@H](C)[C@H](CN(C)Cc2ccccc2)OCCCC[C@H](C)Oc2ccc(NC(=O)Nc3ccccc3)cc2C1=O	/	/	75*[16.7 µM]	/	/
COc1ccc(-c2ccc3c(c2)[C@@H]2[C@@H](CCN2C(=O)NC2CCCC2)[C@H](CO)N3C)cc1	/	/	59*[16.7 µM]	/	/
Nc1cc(=O)[nH]c(SCCSc2cc(Cl)ccc2Cl)n1	-4	0	69*	-16	2
COc1cc(-c2nc3oc4ccccc4c(=O)c3c(=O)n2Cc2ccco2)cc(OC)c1OC	-2	0	92*	3	6
CCOc1ccc(NC(=O)Nc2cccc(C(=O)O)c2)cc1	-5	0	63*	-23	-32
COc1ccc(-n2c(SCc3ccc(C#N)cc3)nnc2-c2ccccn2)cc1	7	0	-50	2	-16
O=C(NCCc1ccccc1)N1c2ccccc2Sc2ccccc21	-6	0	60*	2	5
O=C(C1CCCN(c2ncnc3c2nc2n3CCCCC2)C1)N1CCN(c2ccc(Cl)cc2)CC1 (stereo not given)	-6	0	12	25	-2
CO[C@H](CN(C)S(=O)(=O)c1ccc(F)cc1)[C@@H](C)CN(C(=O)Nc1ccccc1F)[C@H](C)CO	/	/	13[16.7 µM]	/	/
C=CC[C@]1(C(=O)OC)N=C(c2ccc(OCCCO)cc2)O[C@H]1c1ccccc1	/	/	0[16.7 µM]	/	/
COc1ccc(NC(=O)N(C)C[C@H]2OCCCC[C@@H](C)Oc3ccc(NC(=O)Nc4ccc(C(F)(F)F)cc4)cc3C(=O)N([C@H](C)CO)C[C@@H]2C)cc1	/	/	-1[16.7 µM]	/	/
SMILES	GalR3 antagonist	aDG glyco act	Env fusion inh	COUP-TFII inh	Gli-Sufu block
CCCNC(=O)Nc1ccc2c(c1)C(=O)N(C)C[C@H](OC)[C@@H](C)CN(Cc1ccncc1)[C@H](C)CO2	/	/	-43[16.7 µM]	/	/
Cc1cc(NC(c2ccc(Cl)cc2)c2ccc3cccnc3c2O)no1 (stereo not given)	-1	2	/	7	67*
Cc1cc(C)nc(SCc2nnc(SCC(=O)Nc3ccc(C)c(C)c3)n2Cc2ccco2)n1	1	0	54*	19	1
Cc1ccccc1CN1C(=O)c2ccccc2S1(=O)=O	-9	0	1	-17	26
O=C(O)c1ccc(N/N=C/c2ccc(OC(=O)c3cccc(Cl)c3)cc2)cc1	-3	0	36	-18	61*
Cc1cc(C)cc(-n2c(SC(C)C(=O)NCc3ccc4c(c3)OCO4)nc3ccccc3c2=O)c1 (stereo not given)	5	0	64*	-4	6
Cc1ccccc1S(=O)(=O)N1C[C@H]2[C@H]3C(=O)N(C4CCCCC4)C(=O)[C@H]3CC(=O)[C@H]2[C@@H]1c1ccc(Cl)cc1	-4	0	132*	14	/
C[C@H]1CN([C@@H](C)CO)C(=O)c2cccc(N(C)C)c2O[C@H]1CN(C)C(=O)Nc1ccc2c(c1)OCO2	/	/	14[16.7 µM]	/	/
Cc1nc2ccccc2c2oc(C(=O)N3CCC(N4CCCCC4)CC3)cc12	/	0	/	/	20
C[C@H](CO)N1C[C@H](C)[C@H](CN(C)C(=O)NC2CCCC2)Oc2cc(C#Cc3ccc(F)cc3)ccc2S1(=O)=O	/	/	63*[16.7 µM]	/	/
O=[N+]([O-])c1cccc(S(=O)(=O)Nc2nc3ccccc3nc2Nc2cccc(S(=O)(=O)N3CCCCC3)c2)c1	1	0	72*	2	14
CCC(C)(C)NC(=O)C(c1ccc(OC)cc1)N(Cc1ccco1)C(=O)CCC(=O)Nc1cc(C)on1 (stereo not given)	-2	0	34*	-6	-11
CC(=NNc1nc2ccccc2o1)c1cc2ccccc2cn1	-2	0	29	14	92*
Cc1ccc(OCc2nnc(SCc3ccc(C#N)cc3)n2-c2ccc(C)cc2)cc1	-8	0	65*	14	8
CC(=O)c1ccc([C@@H]2C[C@]34CN(Cc5cccc(C(F)(F)F)c5)S(=O)(=O)[C@H]3C[C@H]2O4)cc1	-3	0	31	-6	11
CC1(C)N=C(N)N=C(N)N1c1cc(Cl)ccc1Cl	1	0	-6	-6	/
c1ccc(CN2CCN(C3CCCSc4ccccc43)CC2)cc1 (stereo not given)	-6	0	-126	18	13

Screens (PubChem BioAssay)
